Experiment [1] has as its target Cytochrome P450 3A7 (Homo sapiens) (UniProt P24462). Briefly: Cytochrome P450 family 3 subfamily A member 7 (CYP3A7) small molecule antagonists: luciferase biochemical qHTS assay (AID 1963596). Further: on the % scale 0 is the no-effect control and ±100 the full control effect; nearly all actives have a fitted effect of over 40% in size. As to conditions: P450-Glo CYP3A7 enzyme luminescence, 1 h; series mostly up to 57.4 µM. The gist of the method: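 Enzyme-substrate mix + cpd (DMSO), 10 min RT; + NADPH regen system, 1 h RT; + luciferin detection reagent, 20 min RT; luminescence read. Proluciferin substrate, P450-Glo format, 1536-well qHTS.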

The nature of experiment [2]: Viability qHTS for spleen associated tyrosine kinase inhibitor (SYKi) naive MV4-11 cells (AID 1963823). Further: nearly all actives have a fitted effect of over 40% in size. Further: potency means the concentration at half of the fitted maximal effect. The settings on record: MV4-11 AML viability, CellTiter-Glo luminescence, 72 h; series mostly up to 45 µM. The gist of the method: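 SYKi-naive MV4-11 AML cells, 500 per well, were exposed to library compounds for 72 hr at 37 C, 5% CO2. Viability was then read by CellTiter-Glo luminescence after 10 min at room temperature.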
(In general: In qHTS, concentration-response curves come from the screen itself.)

Experiment [3] can be described thus: Viability qHTS for spleen associated tyrosine kinase inhibitor (SYKi) drug resistant MV4-11 cells (AID 1963824). Further: nearly all actives have a fitted effect of over 35% in size. Further: potency means the concentration at half of the fitted maximal effect. As to conditions: SYKi-resistant MV4-11 viability, CellTiter-Glo, 72 h; series mostly up to 45 µM. The essentials: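 SYK inhibitor-resistant MV4-11 AML cells, 500 per well, added to predispensed compounds and incubated 72 hr at 37 C, 5% CO2. Viability measured by CellTiter-Glo luminescence after 10 min at room temperature.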

Experiment [4] can be described thus: Cellular viability qHTS for adrenocortical cancer (ACC) cell line SW-13 (AID 1963989). Further: nearly all actives have a fitted effect of over 65% in size. Further: potency means the concentration at half of the fitted maximal effect.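 On activity (max response): cells grown in serum-free medium with ITS supplement; on the % scale 0 is the no-effect control and ±100 the full control effect.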 As to conditions: SW-13 ACC cells viability, CellTiter-Glo, 48 h; activity (max response): active compounds read low. The essentials:
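Luminescent ATP read-out (CellTiter-Glo, 20 min at room temperature) measured metabolically competent SW-13 cells after 48 h compound treatment. Final concentrations spanned up to 46 uM; bortezomib served as positive control.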

Experiment [5] in a line: Cellular viability qHTS for adrenocortical cancer (ACC) cell line NCI-H295R (AID 1963990). Further: nearly all actives have a fitted effect of over 60% in size. Further: potency means the concentration at half of the fitted maximal effect. The settings on record: CellTiter-Glo ATP luminescence, 48 h; series mostly up to 46.1 µM. The essentials: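 IC50 and maximal efficacy derive from four-parameter logistic modelling of titration curves, with reads scaled between DMSO-only wells (0%) and doxorubicin hydrochloride (100% inhibition). Compounds spanned up to 46 uM over 48 h.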

“And” between values parts separate entries of the source, which are not always exact repeats. Identical values can stand only once. Results filed as inconclusive are left out. Unmarked numbers belong to inactive results. The source made the active and inactive calls. The call rests on the fitted dose curve; in most records, active means well fitted curve in the direction sought with a large enough effect; inconclusive means small, poorly fitted or top-dose-only effect, or another doubt; inactive means no such curve, though single readings can be large; an effect the other way counts as inactive or inconclusive.

Chain of Cytochrome P450 3A7 (Homo sapiens) (P24462 whole entry, looked up): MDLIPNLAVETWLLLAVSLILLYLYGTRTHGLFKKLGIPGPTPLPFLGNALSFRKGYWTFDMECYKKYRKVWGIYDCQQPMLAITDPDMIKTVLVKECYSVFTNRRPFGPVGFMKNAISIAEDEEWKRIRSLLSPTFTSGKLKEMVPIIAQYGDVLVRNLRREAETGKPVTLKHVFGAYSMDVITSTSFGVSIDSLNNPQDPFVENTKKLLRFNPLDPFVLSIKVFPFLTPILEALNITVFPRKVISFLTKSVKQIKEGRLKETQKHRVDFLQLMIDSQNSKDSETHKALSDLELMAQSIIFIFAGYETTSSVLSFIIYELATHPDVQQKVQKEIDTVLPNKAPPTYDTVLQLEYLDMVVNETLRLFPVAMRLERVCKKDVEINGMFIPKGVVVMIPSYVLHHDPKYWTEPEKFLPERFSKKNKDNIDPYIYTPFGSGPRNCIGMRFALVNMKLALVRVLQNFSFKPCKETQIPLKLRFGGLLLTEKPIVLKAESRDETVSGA

As for `CCCc1c2oc(C(=O)O)cc(=O)c2cc2c(=O)cc(C(=O)O)n(CC)c12`, the Potency entry in experiment [1], in experiment [2], in experiment [3] and in experiment [5] was “inactive” each time. Besides, the activity (max response) in experiment [4] was -2.58%.
Turning to `Cc1c(C)c2c(c(C)c1OC(=O)c1cccnc1)CC[C@@](C)(CCC[C@H](C)CCC[C@H](C)CCCC(C)C)O2`, the Potency result in experiment [1], in experiment [2], in experiment [3] and in experiment [5] was “inactive” throughout. Moreover, in experiment [4], the activity (max response) is -0.414%.
Regarding `CN1CCN(C(=O)C2CCCCC2)CC1`, the Potency entry in experiment [1], in experiment [2], in experiment [3] and in experiment [5] was “inactive” in each case. In addition, the activity (max response) in experiment [4] was 7.59%.
Regarding `CNC[C@H](O)c1cccc(O)c1`, the Potency entry in experiment [1], in experiment [3] and in experiment [5] was “inactive” in each case. Besides, in experiment [2], the Potency was 531 nM (active). Also, in experiment [4], the activity (max response) was 10.6% and -8.09%.
Regarding `COc1cc2ncnc(Nc3ccc(F)c(Cl)c3)c2cc1NC(=O)/C=C/CN1CCCCC1`, the Potency result in experiment [1] is “inactive”. Also, the Potency was 1640 nM (active) in experiment [2], 1640 nM (active) in experiment [3], 708 nM (active) in experiment [4] and 4470 nM (active) in experiment [5].
Regarding `Cn1c(=O)c2c(ncn2C)n(C)c1=O`, the Potency result in experiment [1], in experiment [2], in experiment [3] and in experiment [5] was “inactive” in each case. Also, the activity (max response) in experiment [4] is -5.31% and -10.5%.
Consider `CCC(=O)Nc1ccc(O)cc1`, for which the Potency entry in experiment [1], in experiment [2], in experiment [3] and in experiment [5] was “inactive” throughout. Moreover, in experiment [4], the activity (max response) was 0.747%.
For `Cc1cccc(C)c1NC(=O)c1ccccc1C(=O)O`, the Potency result in experiment [1], in experiment [2], in experiment [3] and in experiment [5] was “inactive” throughout. The activity (max response) in experiment [4] was 8.06%.
Turning to `C[N+]1(C)[C@@H]2CC(OC(=O)[C@H](CO)c3ccccc3)C[C@H]1[C@@H]1O[C@@H]12` (stereo not given in full), the Potency result in experiment [1], in experiment [2], in experiment [3] and in experiment [5] was “inactive” throughout. Further, the activity (max response) in experiment [4] was 8.81% and 11.1%.

The values above are taken from PubChem BioAssay (NCATS).
